Activation data for 15 molecules are collected here from PubChem BioAssay AID504550 (Sanford-Burnham Center for Chemical Genomics, 2011).

This is one part of the list. Values without a mark were called inactive. Activity calls are given as the source filed them.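 The calls were made as follows: active = mean activation at 20 µM of at least 40%; inactive = the rest.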

In the assay the target is Neurotensin receptor type 1 (Homo sapiens) (UniProt P30989). The experiment in a line: beta-arrestin-GFP spots via human NTR1 – imaging, U2OS cells, single concentration, confirmation (AID 504550).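 Also: 0% = DMSO without peptide and 100% = 100 nM NTR1 peptide.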 The settings on record: NTR1-U2OS beta-arrestin-GFP translocation imaging; at 20 µM; hits give high values.
Chain of Neurotensin receptor type 1 (Homo sapiens) (P30989 whole entry, looked up): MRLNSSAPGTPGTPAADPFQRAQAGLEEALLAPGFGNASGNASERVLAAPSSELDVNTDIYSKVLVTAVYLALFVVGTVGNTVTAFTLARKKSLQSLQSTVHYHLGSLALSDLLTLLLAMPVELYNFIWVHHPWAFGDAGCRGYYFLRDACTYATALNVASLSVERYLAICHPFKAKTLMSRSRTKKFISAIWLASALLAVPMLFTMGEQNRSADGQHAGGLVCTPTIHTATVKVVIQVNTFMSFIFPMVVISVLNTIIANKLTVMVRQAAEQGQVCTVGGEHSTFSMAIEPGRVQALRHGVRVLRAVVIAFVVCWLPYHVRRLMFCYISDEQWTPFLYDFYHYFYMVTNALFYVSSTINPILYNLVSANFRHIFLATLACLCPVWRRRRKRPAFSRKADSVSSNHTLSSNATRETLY
Consider `CC(C)(C)OC(=O)N1CCC(NC(=O)c2[nH]cnc2C(=O)N[C@@H](Cc2ccccc2)C(=O)OCc2ccccc2)CC1`, for which the activation was 51.5% (active).

Regarding `Cc1cccc(-n2c(SCC(N)=O)nc3c(c2=O)C2(CCCCC2)Cc2ccccc2-3)c1`, the activation was 22.7%.

For the molecule `Cc1cccc(-c2nc(Nc3ccc(O)cc3)c3ccccc3n2)c1`, the activation was 31.3%.

With `CCOC(=O)CSC1=C(C#N)C(c2ccco2)C(C(=O)OCc2ccccc2)=C(C)N1` (stereo not given), the activation is 7.17%.

As for `CN1/C(=C\C(=O)c2oc3ccccc3c2N)C(C)(C)c2ccccc21`, the activation was 15%.

Turning to `CCCCCCCCCCOC(=O)Cn1c(COc2cccc(OC)c2)[n+](C)c2ccccc21`, the activation was 71.8% (active).

Turning to `CC(C)Oc1c(Br)cc(Br)cc1/C=N/NC(N)=S`, the activation is 26.4%.

Regarding `O=C(N/N=C/c1c(Cl)[nH]c2ccccc12)c1sc2ccccc2c1Cl`, the activation is 21.7%.

With `O=C(/C(=C/c1cccc(Cl)c1)c1nc2ccccc2[nH]1)c1ccccc1`, the activation was 62.5% (active).

In the case of `CC(C)Cn1c(N)c(C(=O)NCc2cccs2)c2nc3ccccc3nc21`, the activation is 21%.

Regarding `COc1cccc(/C=N/Nc2cc(C)nc(-c3ccccc3O)n2)c1O`, the activation is 36.7%.

For the molecule `O=C(N/N=C/c1ccc(OC(=O)c2ccccc2Cl)cc1)c1ccc(O)cc1`, the activation was 50.1% (active).

Turning to `O=C(/C=C/c1ccc(Cl)c([N+](=O)[O-])c1)c1cccnc1`, the activation is 49.5% (active).

For the molecule `CCCCNc1c(-c2cccc(Sc3ccc(OC)cc3)c2)nc2ccccn12`, the activation was 68.2% (active).

Regarding `O=c1oc2ccccc2cc1-c1csc(Nc2ccc(O)cc2)n1`, the activation is 10.5%.
